This is an account of results in PubChem BioAssay (NCATS).

Where “and” joins values, the source holds several entries; their conditions need not be identical. Equal entries are not always repeated. Unmarked numbers belong to inactive results. Inconclusive results are not listed. Calls of active or inactive are those of the source. Calls follow the shape of the dose curve; as a rule, active = well fitted curve in the direction sought with a large enough effect; inconclusive = small, poorly fitted or top-dose-only effect, or another doubt; inactive = no such curve, though single readings can be large; an effect the other way counts as inactive or inconclusive.

For test [1], the target named is Glutathione peroxidase 1 (Homo sapiens) (UniProt P07203). Put plainly: Primary qHTS Assay for Inhibitors of Recombinant Selenoprotein Glutathione Peroxidase 1 (GPX1) (AID 1845191). Also: nearly all actives have a fitted effect of over 65% in size. Also: potency is read from the fitted curve at half-maximal effect. As to activity, negative = inhibition: % is scaled to controls: 0 for no effect and ±100 for the full control effect. Put shortly:
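NADPH consumption tracked by fluorescence at 340/450 nm between t=0 and t=15 min, room temperature. Final mix: 10 nM GPX1, 100 nM glutathione reductase, 1 mM GSH, 0.5 mM NADPH, 0.5 mM cumene hydroperoxide, 0.01% BSA; 30 min compound–enzyme preincubation.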

Test [2] addresses Phospholipid hydroperoxide glutathione peroxidase GPX4 (Homo sapiens) (UniProt P36969). Put plainly: Primary qHTS Assay for Inhibitors of Recombinant Selenoprotein Glutathione Peroxidase 4 (GPX4) (AID 1845192). Also: nearly all actives have a fitted effect of over 65% in size. Also: potency is read from the fitted curve at half-maximal effect. As to activity change, negative = inhibition: series mostly up to about 50 µM; % is scaled to controls: 0 for no effect and ±100 for the full control effect. Put shortly: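 NADPH consumption followed by fluorescence at 340/450 nm, t=0 and after 15 min at room temperature. Reaction started with cumene hydroperoxide (0.5 mM final) after 30 min compound–GPX4 preincubation; final 200 nM GPX4, 100 nM GR, 1 mM GSH, 0.5 mM NADPH.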

For test [3], the target named is Luciferin 4-monooxygenase (Photinus pyralis) (UniProt P08659). Description: Primary firefly luciferase (FLuc) qHTS assay for identification of artifact compounds. (AID 1845220). Also: nearly all actives have a fitted effect of over 60% in size.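 As to activity change, negative = inhibition: series mostly up to about 54 µM; plate controls were DMSO vehicle for no effect and no enzyme for full effect.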 Put shortly: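 Compounds sat 15 min at room temperature with 10 uM luciferin and 10 uM ATP (pH 7.6 Tris acetate). Firefly luciferase (10 nM final) was then added, and luminescence was read 5 min later. Data normalized to no-enzyme and DMSO controls were Hill-fitted.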
(In qHTS, concentration-response curves come from the screen itself.)

Test [4] in a line: Primary fluorescence-based thiol-reactive (MSTI) qHTS assay for identification of artifact compounds. (AID 1845221). Also: nearly all actives have a fitted effect of over 65% in size. Also: potency is read from the fitted curve at half-maximal effect.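 As to activity change, negative = thiol reactive: series mostly up to about 54 µM; thiol-reactive compounds lower the probe fluorescence signal.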 The gist of the method:
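qHTS titration of compound; 4 uM MSTI, PBS pH 7.4, 2% DMSO; 1 h RT, dark; fluorescence 525/598 nm; normalized to Acetyl-MSTI and MSTI; 4-parameter Hill fit.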

Test [5] deals with Nanoluciferase (engineered Oplophorus gracilirostris luciferase). Description: Primary Nanoluciferase (NLuc) qHTS assay for identification of artifact compounds. (AID 1845222).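 Also: series mostly up to about 54 µM; 0% = DMSO and -100% = no enzyme.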 Put shortly: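 Luminescence from secreted NLuc (filtered, 1:55-diluted S16 cell medium) read 5 min after Nano-Glo substrate; compounds preincubated 15 min, RT. Hill fits of inhibition normalized to DMSO and no-enzyme.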

A short description of test [6]: Primary redox qHTS assay for identification of artifact compounds. (AID 1845223). Put shortly: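 Redox-cycling detection via DTT (250 uM final) oxidation coupled to Amplex Red (25 uM)/HRP (250 mU/mL) in HBSS. 15 min preincubation plus 30 min after DTT, room temperature. Ex/Em 525/598 nm; 4-parameter Hill fit against DMSO and 10 uM DA3003.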
Test [7] in a line: Quantitative High-Throughput drug screen in 47 multiple myeloma cell lines against the NCATS MIPE library collection: FR4_PLB cell viability assay (AID 1918924; also: nearly all actives have a fitted effect of over 35% in size; also: potency is read from the fitted curve at half-maximal effect). The gist of the method:
(§1)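 Myeloma cells (500 per well) were exposed to MIPE 4.0 compounds by pin transfer and incubated 48 hours at 37C, 5% CO2. Viability was read as ATP by CellTiter-Glo luminescence, normalised to DMSO (100%) and media-only (0%) wells.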

Test [8] is described as follows: Quantitative High-Throughput drug screen in 47 multiple myeloma cell lines against the NCATS MIPE library collection: Delta47_JCRB cell viability assay (AID 1918925; also: potency is read from the fitted curve at half-maximal effect; nearly all actives have a fitted effect of over 45% in size). The gist of the method:
(§2)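 Steps: seed 500 cells per well; pin-transfer MIPE 4.0 library; incubate 48 h at 37C, 5% CO2, humidified; add CellTiter-Glo, 5 min room temperature; read luminescence.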

Test [9] in a line: Quantitative High-Throughput drug screen in 47 multiple myeloma cell lines against the NCATS MIPE library collection: EJM_DSMZ cell viability assay (AID 1918926; also: nearly all actives have a fitted effect of over 30% in size; also: potency is read from the fitted curve at half-maximal effect). Put shortly:
as §2

Test [10] is described as follows: Quantitative High-Throughput drug screen in 47 multiple myeloma cell lines against the NCATS MIPE library collection: AMO1_DSMZ cell viability assay (AID 1918927; also: nearly all actives have a fitted effect of over 30% in size; also: potency is read from the fitted curve at half-maximal effect). The gist of the method: as §2
Test [11] can be described thus: Quantitative High-Throughput drug screen in 47 multiple myeloma cell lines against the NCATS MIPE library collection: ARP1_JJKsccF8 cell viability assay (AID 1918928; also: potency is read from the fitted curve at half-maximal effect; nearly all actives have a fitted effect of over 40% in size). Put shortly:
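CellTiter-Glo luminescence after 48 h exposure gives viability, scaled between DMSO-only (100%) and media-only (0%) controls. Library compounds are pinned onto 500 myeloma cells per well, incubated at 37C with 5% CO2.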

Test [12] in a line: Quantitative High-Throughput drug screen in 47 multiple myeloma cell lines against the NCATS MIPE library collection: ARD_JJKsccE7 cell viability assay (AID 1918929; also: potency is read from the fitted curve at half-maximal effect). Put shortly:
as §2

Test [13] can be described thus: Quantitative High-Throughput drug screen in 47 multiple myeloma cell lines against the NCATS MIPE library collection: Karpas620_DSMZ cell viability assay (AID 1918959). Also: nearly all actives have a fitted effect of over 30% in size. Also: potency is read from the fitted curve at half-maximal effect. The gist of the method:
as §1

Test [14] in a line: NCATS anti-infectives library activity on HEK293 viability as a counter-qHTS vs the C. elegans viability qHTS (AID 1745854). Also: % is scaled to controls: 0 for no effect and ±100 for the full control effect. The gist of the method:
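Cytotoxicity counter-screen to a worm viability qHTS: CellTiter-Glo luminescence read 10 min after reagent addition. Compounds (final up to 41.7 uM, a 1:5 dilution series) incubated 24 hr at 37C with 1,500 HEK293 cells per well; digitonin control.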

Chain of Glutathione peroxidase 1 (Homo sapiens) (P07203 whole entry, looked up): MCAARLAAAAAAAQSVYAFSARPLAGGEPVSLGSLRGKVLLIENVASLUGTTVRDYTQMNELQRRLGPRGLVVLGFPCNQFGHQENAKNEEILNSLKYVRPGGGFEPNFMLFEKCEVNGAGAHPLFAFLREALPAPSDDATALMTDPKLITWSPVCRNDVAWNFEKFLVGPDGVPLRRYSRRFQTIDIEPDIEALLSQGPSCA
Chain of Phospholipid hydroperoxide glutathione peroxidase GPX4 (Homo sapiens) (P36969 whole entry, looked up): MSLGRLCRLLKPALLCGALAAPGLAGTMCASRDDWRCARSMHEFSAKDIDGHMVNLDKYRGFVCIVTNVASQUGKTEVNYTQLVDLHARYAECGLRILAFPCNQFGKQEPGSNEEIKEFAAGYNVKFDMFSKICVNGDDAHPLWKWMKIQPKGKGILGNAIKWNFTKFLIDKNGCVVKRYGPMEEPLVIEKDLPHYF

For the molecule `CC(=O)c1c(C)c2cnc(Nc3ccc(N4CCNCC4)cn3)nc2n(C2CCCC2)c1=O`, the Potency result in test [1] and in test [2] was “inactive” each time. For the same molecule, the activity change, negative = inhibition in test [3] was 1.06% [at 6.45 µM]. The activity change, negative = thiol reactive in test [4] is 7.61% [at 6.41 µM]. Further, the activity, negative = inhibition in test [5] was 0% [at 6.45 µM]. Further, the redox activity (% of DA3003) in [6] was -5.59% [at 6.41 µM]. In addition, the Potency in test [7] was 18700 nM (active); in [8], 23500 nM (active); in test [9], 18700 nM (active); in [10] it was 16600 nM (active); in test [11], 14800 nM (active); in [12], 14800 nM (active). The Potency in test [13] is 26400 nM (active).

Take `CCCCOc1c(C(=O)c2c(F)cc(C)cc2F)cnc2n[nH]cc12`: the Potency entry in test [1], in [2], in test [3], in [4], in [5] and in test [6] was “inactive” in each case. Moreover, the Potency is 4180 nM (active) in [7]; 2640 nM (active) in test [8]; 2640 nM (active) in [9]; 1660 nM (active) in [10]; 4180 nM (active) in test [11]; 2960 nM (active) in [12]. Also, in [13], the Potency was 7430 nM (active).

On to `NC(=O)c1cccc2cn(-c3ccc([C@@H]4CCCNC4)cc3)nc12`, for which the Potency entry in [14], in [3], in test [4], in test [5], in [6] and in [7] was “inactive” throughout. The Potency result in test [9] is “inactive”. Further, the Potency was 18.3 µM (active) and 22.7 µM (active) in test [1]; 16100 nM (active) in [2].

As for `N#CCNC(=O)c1ccc(-c2ccnc(Nc3ccc(N4CCOCC4)cc3)n2)cc1`, the Potency entry in test [1], in [2], in [3], in test [5], in test [6] and in test [12] was “inactive” throughout. For the same molecule, the Potency entry in test [13] is “inactive”. The Potency in test [4] is 1500 nM (active); in test [7] it was 20900 nM (active); in test [8] it was 9350 nM (active); in [9], 11800 nM (active); in test [11], 16600 nM (active).

Regarding `c1ccc2c(CCNc3ccc(Nc4ccncc4)cc3)c[nH]c2c1`, the Potency result in test [1], in test [2], in [3], in test [5], in test [6] and in test [7] was “inactive” each time. In addition, the Potency is 2670 nM (active) in test [4], 18700 nM (active) in test [8], 14800 nM (active) in test [9] and 1480 nM (active) in test [10].

As for `CC(C)[C@H](C(=O)Nc1ccc(C(=O)NO)cc1)c1ccccc1`, the Potency result in test [14], in test [1] and in [2] was “inactive” throughout. Moreover, the Potency in test [7] is 372 nM (active); in [8], 372 nM (active); in [10] it was 469 nM (active); in test [11] it was 132 nM (active); in [12], 418 nM (active); in test [13], 1050 nM (active).

In the case of `Cc1nc(N)ncc1-c1nc(N2CCOCC2)c2sc(C(C)(C)O)cc2n1`, the Potency entry in test [1], in test [2], in test [3], in test [4], in [5] and in test [6] was “inactive” in each case. For the same molecule, the Potency in [7] was 8330 nM (active); in test [8], 235 nM (active); in test [9], 1480 nM (active); in [10] it was 1320 nM (active); in test [11] it was 105 nM (active); in test [12] it was 33.2 nM (active).

On to `CS(=O)(=O)N1CCN(Cc2cc3nc(-c4cccc5[nH]ncc45)nc(N4CCOCC4)c3s2)CC1`, for which the Potency entry in [1], in test [2], in test [3], in [4], in test [5] and in test [6] was “inactive” in each case.

For `Nc1ccccc1NC(=O)c1ccc(CNC(=O)OCc2cccnc2)cc1`, the Potency result in test [14], in test [1], in test [2], in test [3], in test [4] and in [6] was “inactive” in each case. The Potency in test [7] is 2960 nM (active); in test [8], 372 nM (active); in test [9] it was 3720 nM (active); in test [10], 833 nM (active); in test [11] it was 1320 nM (active); in test [12], 935 nM (active). In addition, in test [13], the Potency was 2640 nM (active).

For `O=C(Cc1ccc(-c2ccc(OCCN3CCOCC3)cc2)cn1)NCc1ccccc1`, the Potency entry in test [1], in [2], in [3], in test [4], in [5] and in test [6] was “inactive” throughout. Moreover, the Potency in test [7] was 9.3 nM (active); in test [8], 26.4 nM (active); in test [9], 66.2 nM (active); in test [10], 13.2 nM (active); in [11] it was 16.6 nM (active); in [12] it was 16.6 nM (active). Moreover, in test [13], the Potency is 4.2 nM (active).

For `c1nc2nc(Nc3ccc(N4CCOCC4)cc3)nc(NC3CCCCC3)c2[nH]1`, the Potency entry in test [1], in test [2], in [3], in test [5] and in test [6] was “inactive” in each case. The Potency in test [4] was 922 nM (active); in test [7], 26400 nM (active); in test [8] it was 6620 nM (active); in test [9], 14800 nM (active); in test [10], 4690 nM (active); in test [11], 14800 nM (active). The Potency is 3320 nM (active) in test [12] and 6620 nM (active) in test [13].

For the molecule `CC(C)c1nn(-c2c(Cl)cccc2Cl)c2nc(Cc3ccc(OCCO)cc3)[nH]c(=O)c12`, the Potency entry in [1], in [2], in test [3], in [4], in test [5] and in test [6] was “inactive” throughout. For the same molecule, the Potency entry in [10], in test [12] and in test [13] was “inactive” throughout. The Potency in test [7] was 105 nM (active); in [8], 166 nM (active); in [9], 132 nM (active); in test [11] it was 118 nM (active).

With `CNc1nccc(-c2cccnc2Oc2cc(C(=O)Nc3cccc(C(F)(F)F)c3)ccc2C)n1`, the Potency entry in [1], in [2], in [3], in [4], in test [5] and in test [6] was “inactive” in each case. Also, the Potency was 16600 nM (active) in test [7]; 16600 nM (active) in [8]; 16600 nM (active) in test [9]; 9350 nM (active) in test [10]; 23500 nM (active) in test [11]; 9350 nM (active) in [12]. In test [13], the Potency is 5900 nM (active).

With `CNC(=O)c1ccc(N2C(=S)N(c3cnc(C#N)c(C(F)(F)F)c3)C(=O)C23CCC3)cc1F`, the Potency entry in test [1], in [2], in [3], in [4], in test [5] and in [6] was “inactive” throughout. Besides, the Potency in test [7] is 14800 nM (active); in test [8] it was 743 nM (active); in [9], 166 nM (active); in [10], 332 nM (active); in test [12] it was 2090 nM (active); in [13] it was 2350 nM (active).

In the case of `CN1CCN(Cc2ccc(NC(=O)Nc3ccc(Oc4cc(NC(=O)C5CC5)ncn4)cc3)cc2C(F)(F)F)CC1`, the Potency entry in test [1], in test [2], in test [3], in test [4], in test [5] and in test [6] was “inactive” each time. The Potency result in test [10], in [12] and in test [13] was “inactive” throughout. Further, the Potency in [7] is 296 nM (active); in test [8], 148 nM (active); in test [9] it was 332 nM (active); in [11], 372 nM (active).
